Shown are actives, neighbours in structure and some others; about 8% of the full set was active somewhere.
SARS PLpro yeast: inhibitors of SARS-CoV papain-like protease in yeast | 330,000 compounds, 0.19% hits | AID 485353 | Potency, µM (doses to about 32.9 µM), hits mostly activators | S. cerevisiae expressing SARS-CoV PLpro, growth rescue; calls by dose curve; also: nearly all actives have a fitted effect of over 55% in size
FMDV antiviral: foot and mouth disease virus antiviral activity; FMDV antiviral cell-based qHTS; 410,000 compounds, 1.2% hits; Potency, µM (doses to about 57.9 µM), hits mostly inhibitors; calls by dose curve; tested in HEK293T cells; also: read-out not given here; nearly all actives have a fitted effect of over 45% in size
HCV inh: blocks hepatitis C virus; Huh7.5.1 HCVcc-Cre infection, luciferase reporter, 44 h; Potency, µM (titrated, usually from 41.8 µM), actives largely listed as inhibitors; 340,000 compounds, 3.4% hits; AID 651820; active = well fitted inhibition curve with a large enough effect; inconclusive = small, poorly fitted or top-dose-only effect, or another doubt; inactive = no such curve, though single readings can be large or run the other way
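After 44 h co-culture of compound, cells and HCVcc-Cre (~0.5 moi), substrate is added for 15 min at room temperature and luciferase measured over 15 sec. Cells were seeded at 1,000/well and pre-cultured 4 h.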
Lassa entry inh: blocks Lassa virus binding to or entry into cells; Potency, µM (top dose mostly 37.9 µM), actives largely listed as inhibitors; AID 540256; Lassa virus pseudotype entry inhibition, cell reporter; 300,000 compounds, 1.2% hits; calls by dose curve; tested in HEK293 cells; also: nearly all actives have a fitted effect of over 50% in size
MARV entry inh: inhibitors of Marburg virus binding or cell entry; Marburg virus pseudotyped entry inhibition, cell reporter; Potency, µM (top dose mostly 37.8 µM), most hits filed as inhibitors; 300,000 compounds, 1.8% hits; calls by dose curve; tested in HEK293 cells
HCMV inh: human cytomegalovirus inhibition. HFF cells, HCMV-luciferase reporter, 72 h; hits give low values. activity change, negative = inhibition, % at 57.5 µM. 410,000 compounds, 4.5% hits; in the data active = activity change below about -60%; inconclusive = no clear call, values can overlap the other calls; inactive = above about -39%
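Luciferase read-out from HCMV-luciferase-infected HFFs (MOI 1 PFU/cell) 72 h post infection at 37C; compounds added after 16 h cell attachment; activity normalized between buffer-only basal and Salinomycin (10uM) inhibitor controls.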
Of the large screens only hits and unclear results are named; the others gave an inactive call; ! = not active in a repeat.

Cc1ccc(S(=O)(=O)NC2=C(N3CCN(Cc4ccccc4)CC3)C(=O)c3ccccc3C2=O)cc1	HCMV inh -65
CCCC(=O)Nc1ccccc1C(=O)OCc1cc(=O)n2nc(C(C)C)sc2n1	none (no result: SARS PLpro yeast, HCV inh, MARV entry inh)
C/C(=N\Nc1ccc(Cl)cc1)c1ccccn1	MARV entry inh inconclusive (no result: HCV inh)
c1ccc2c(c1)nnn1c3ccccc3nc21	none (no result: FMDV antiviral, HCV inh, Lassa entry inh, HCMV inh)
CNC(=O)c1ccccc1NC(=O)c1cccc(S(=O)(=O)N2CCCCC2)c1	none
COc1ccccc1O	none (no result: Lassa entry inh, MARV entry inh)
O=C(Nc1ccccc1-c1nc2ccccc2s1)c1cccnc1Cl	HCV inh 35µM
CC(=O)Nc1ccccc1-c1nc2ccccc2n(CC(=O)c2ccc(Br)cc2)c1=O	none (no result: SARS PLpro yeast, HCV inh)
Nc1nnc(P(c2ccccc2)c2ccccc2)s1	HCMV inh -64 (no result: Lassa entry inh, MARV entry inh)
CC(C)CCNC(=O)c1ccc(Cn2c(=O)c3cccn3c3cccnc32)cc1	HCMV inh inconclusive (no result: SARS PLpro yeast, HCV inh, MARV entry inh)
CCc1cc(C(=O)OCC(=O)NCCc2ccccc2)sc1C	HCMV inh -85 (no result: SARS PLpro yeast, HCV inh, Lassa entry inh, MARV entry inh)
CC(=O)Oc1cc2c(C(=O)NCc3ccncc3)c(C)oc2c2ccccc12	HCV inh 11µM (no result: Lassa entry inh, MARV entry inh)
Cc1ccc(C(=O)c2ccccc2C(=O)OCC(=O)NCCc2ccccc2)cc1	MARV entry inh inconclusive, HCMV inh -67
Cc1cc2oc(=O)c(CC(=O)NCCc3ccccc3F)c(C)c2c2occ(C(C)(C)C)c12	none (no result: SARS PLpro yeast, HCV inh)
COC(=O)c1ccc(NC(=O)CC2C(=O)N(c3ccc(C)cc3)C(=O)N2Cc2ccc(OC)cc2)cc1 (stereo not drawn)	none (no result: SARS PLpro yeast, HCV inh, MARV entry inh)
Cc1cccc(NC(=S)N(CCCN2CCCC2)Cc2cccn2Cc2ccc(Cl)cc2)c1	HCV inh inconclusive, Lassa entry inh inconclusive, MARV entry inh 7.1µM, HCMV inh -60
C=CCn1c(=NC(=O)c2cc(-c3cccs3)nc3ccccc23)sc2cc(S(N)(=O)=O)ccc21	FMDV antiviral inconclusive, HCV inh inconclusive
c1ccc2c(c1)NC1(CCCC1)n1c-2nc2ccccc21	HCV inh 11µM, MARV entry inh inconclusive (no result: FMDV antiviral)
C#CCN1CC(=O)N(COC(=O)C2C(C=C(C)C)C2(C)C)C1=O (stereo not drawn)	none (no result: SARS PLpro yeast, FMDV antiviral, HCV inh, Lassa entry inh, MARV entry inh)
CCOC(=O)c1c(-c2ccc(OC)cc2)oc2ccc(OCC(N)=O)cc12	HCV inh 2.2µM
C/C(=N\Nc1cc(C)nc(-c2ccccc2O)n1)c1ccccc1O	HCV inh 11µM (no result: Lassa entry inh, MARV entry inh)
CC(=O)N(C)CC#CCN1CCCC(CO)C1 (stereo not drawn)	HCMV inh -61 (no result: SARS PLpro yeast, HCV inh, Lassa entry inh, MARV entry inh)
O=C(CSc1nnc(Cn2nnc3ccccc32)o1)N(Cc1ccc(F)cc1)c1ccccc1	HCV inh 1.6µM, Lassa entry inh inconclusive, MARV entry inh inconclusive, HCMV inh -100 (no result: FMDV antiviral)
COc1ccc(NC(=O)CCCN(C)S(=O)(=O)c2ccc(C)cc2)cc1	HCV inh inconclusive, Lassa entry inh inconclusive, MARV entry inh inconclusive
O=C(Nc1ccc(Cl)c(Cl)c1)N1N=CCC1c1ccccc1 (stereo not drawn)	HCV inh 10µM, Lassa entry inh inconclusive, MARV entry inh inconclusive, HCMV inh -66
CCOc1ccc2oc(-c3ccccc3)c(C(=O)N(C)C)c2c1	HCV inh inconclusive, MARV entry inh inconclusive, HCMV inh -62 (no result: FMDV antiviral)
O=C(CSCc1c(Cl)cccc1Cl)Nc1ccccc1-c1ccccc1	HCV inh inconclusive, Lassa entry inh inconclusive, MARV entry inh inconclusive, HCMV inh -66
COC(=O)C(N)Cc1ccc(O)c(O)c1 (stereo not drawn)	none
O=C(NCCCc1nc2ccccc2n1Cc1ccccc1F)c1ccco1	MARV entry inh inconclusive (no result: SARS PLpro yeast, HCV inh)
Cc1ccc(S(=O)(=O)N(C)CCCC(=O)Nc2ccncc2)cc1	FMDV antiviral inconclusive, HCV inh 5.6µM (no result: Lassa entry inh, MARV entry inh)
CCN(C(=O)c1cc(S(=O)(=O)N2CCc3ccccc32)cn1C)c1cccc(C)c1	Lassa entry inh inconclusive, HCMV inh -74 (no result: SARS PLpro yeast, HCV inh, MARV entry inh)
CC(=O)c1cc(Cl)ccc1OC(=O)c1ccco1	none (no result: FMDV antiviral)
COc1ccc(C(=O)Nc2nc3n(n2)C(c2ccc(F)cc2)C=C(c2ccc(Cl)cc2)N3)cc1 (stereo not drawn)	HCMV inh inconclusive (no result: SARS PLpro yeast, HCV inh)
CCOc1ccc2oc(-c3ccccc3)c(C(=O)O)c2c1	none
COCCn1c(=NC(=O)c2cc(-c3cccs3)nc3ccccc23)sc2cc(S(N)(=O)=O)ccc21	HCV inh 10µM, Lassa entry inh inconclusive, MARV entry inh 9.2µM
